We go through 40 molecules from PubChem BioAssay (NCATS).

Records with an inconclusive call do not appear. Where a call stands in place of a potency, no number is given. Active and inactive are the calls of the source. Calls come from the whole dose curve; as a rule, active = well fitted inhibition curve with a large enough effect; inconclusive = small, poorly fitted or top-dose-only effect; inactive = flat fitted curve, though single readings scatter.
Potency is the fitted concentration of half-maximal effect.

Chain of Calcium and integrin-binding protein 1 (Homo sapiens) (Q99828 whole entry, looked up): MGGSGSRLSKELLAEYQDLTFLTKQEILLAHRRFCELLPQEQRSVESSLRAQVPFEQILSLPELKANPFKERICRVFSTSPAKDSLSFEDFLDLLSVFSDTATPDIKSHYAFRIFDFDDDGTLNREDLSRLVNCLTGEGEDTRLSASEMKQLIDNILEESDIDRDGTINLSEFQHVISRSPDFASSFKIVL

The target in this assay is Calcium and integrin-binding protein 1 (Homo sapiens) (UniProt Q99828). Put plainly: Primary qHTS for Identification of Calcium Integrin Binding Protein 1 (CIB1) Competitor (AID 1508620). Conditions: CIB1-GST / FITC-alphaIIb peptide fluorescence polarization; series mostly up to 114 µM. A digest of the protocol:
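CIB1-GST (1 uM final) and compound incubated 15 min at room temperature before adding FITC-alphaIIb peptide tracer (100 nM final). Competition for binding read by fluorescence polarization (ex 480, em 540) after another 15 min at room temperature.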
(In general: Quantitative high-throughput screening tests each substance at several concentrations.)
Turning to `COc1cc(OC)cc(-c2csc(N3CCC(C(N)=O)CC3)n2)c1`, the Potency result was “inactive”.
In the case of `CC(C)(C)OC(=O)N1CCN(c2ccc(NCc3ccc(-c4cccc([N+](=O)[O-])c4)o3)cc2)CC1`, the Potency result is “inactive”.
Under `COc1ccc(C(=O)N(Cc2ccccc2)Cc2ccco2)c(O)c1` stands “inactive”; under `CC(=O)c1ccc(-c2ccc3ncnc(NCc4ccc(C)o4)c3c2)o1`, “inactive”; under `NC(=O)c1ccc(C[C@H](C(=O)O)N2C(=O)c3ccc(C(=O)O)cc3C2=O)cc1`, “inactive”.
On to `CC(=O)Nc1sc2c(c1-c1cc3ccccc3o1)CCNC2`, for which the Potency result is “inactive”.
Consider `COc1cc2c(s1)c1cnn(Cc3ccccc3F)c(=O)c1n2C`, for which the Potency entry is “inactive”.
In the case of `O=[S+]([O-])(Nc1nccs1)c1ccc(NCc2ccc(Cl)c(Cl)c2)cc1` it was “inactive”; in that of `FC(F)(F)c1cc(-c2ccc(CNc3nc(-c4ccccc4C(F)(F)F)nc4ccccc34)cc2)ccc1Cl`, “inactive”; in that of `O=C(O)CNc1cccc(-c2nn3c(=O)cc(N4CCNCC4)nc3s2)c1`, “inactive”.
Consider `Cc1ccc(OCCn2c(CCNC(=O)/C=C/c3ccccc3)nc3ccccc32)cc1`, for which the Potency result is “inactive”.
For the molecule `Cc1noc(C)c1-c1ccc2ncnc(NCc3ccc(F)c(F)c3)c2c1`, the Potency entry was “inactive”.
In the case of `CC(=O)c1cc2c(s1)c1cnn(Cc3ccccc3F)c(=O)c1n2C` it was “inactive”; in that of `Cc1cc(C)n2ncc(C(=O)Nc3ccc(C(C)(C)C)cc3)c2n1`, “inactive”.
`O=C(c1ccccc1O)N(Cc1ccccc1)Cc1ccccc1`: the Potency result is “inactive”.
Regarding `Cc1cc(C)nc(Nc2nnc(N3CCN(c4cccc(C(F)(F)F)c4)CC3)s2)c1`, the Potency result was “inactive”.
For the molecule `O=C1c2ccccc2NC(c2ccc(-c3ccc(Br)cc3)o2)N1O` (stereo not given), the Potency result is “inactive”.
For the molecule `Fc1cnc(-c2ccccc2C(F)F)nc1NCc1ccc(-n2ccnn2)cc1`, the Potency result was “inactive”.
In the case of `COc1ccc(-c2nc3ccccc3c(=O)n2Cc2ccc(CNC(=O)CO)cc2)cc1COc1ccc(NC(C)=O)cc1`, the Potency result was “inactive”.
Under `COc1ccc(-c2nc3ccccc3c(=O)n2Cc2ccccc2)cc1OCc1ccc(NC(C)=O)cc1` stands “inactive”; under `CN(c1ccccc1)c1ccc(CNc2nn3c(=O)c4ccccc4nc3s2)cc1`, “inactive”.
Regarding `COc1cccc(CN2C(=O)c3ccccc3NC2c2ccc(OC)c(COc3c(C)cc(NC(C)=O)cc3C)c2)c1` (stereo not given), the Potency result was “inactive”.
Under `COc1cccc(C2c3c(ncn(CCCN4CCOCC4)c3=N)Oc3ccc4ccccc4c32)c1` (stereo not given) stands “inactive”.
For the molecule `CCOC(=O)c1c(-c2ccc(OC)cc2)csc1NC(=O)C1CCCO1` (stereo not given), the Potency result is “inactive”.
Under `COc1ccc(NC(=O)c2cnn3c(C)cc(C)nc23)cc1OC` stands “inactive”; under `CC(=O)Nc1sc2c(c1-c1ccc(C(F)(F)F)cc1)CCNC2`, “inactive”; under `COc1cc(O)c(C(CC(=O)N2CCC(Cc3ccccc3)CC2)c2ccc3c(c2)OCO3)c(OC)c1` (stereo not given), “inactive”.
Regarding `O=C(NC1CCCc2c1cnn2-c1ccc(F)cc1F)c1cccc(=O)[nH]1` (stereo not given), the Potency entry is “inactive”.
On to `S=C(NCCCc1cnc[nH]1)NCCCN(Cc1ccc(Cl)c(Cl)c1)c1ccccn1`, for which the Potency entry was “inactive”.
Take `COc1ccc(NC(=O)CN(C)C(=O)c2cc3c(s2)CCC3)cc1`: the Potency entry is “inactive”.
Under `Cc1cc(C)nc(NC(=S)N2CCN(c3ccc4nsnc4c3)CC2)c1` stands 50.1 µM (active).
Turning to `COc1cc(F)c(S(=O)(=O)N2CCCN(S(=O)(=O)c3ccc4c(c3)OCCO4)CC2)c(F)c1`, the Potency result was “inactive”.
Take `Oc1cc(Nc2ccc(N3CCCCC3)cc2)cc2cccnc12`: the Potency result is “inactive”.
Consider `Cc1ccc(-c2ccc(=O)n(CC(=O)NCCc3ncc[nH]3)n2)cc1`, for which the Potency entry is “inactive”.
`NC(=O)C1CCN(c2nc(-c3ccc(-c4ccccc4)cc3)cs2)CC1`: the Potency result is “inactive”.
For `O=C(Nc1ccc(Cl)c(Cl)c1)Nc1ccc(-c2ccncc2)s1`, the Potency entry was “inactive”.
Take `Nc1ccc(S(=O)(=O)N2CCCN(S(=O)(=O)c3ccc4c(c3)OCCO4)CC2)cc1`: the Potency entry was “inactive”.
In the case of `Cc1ccc(CNc2ncc(N3CCCCC3)cn2)cc1`, the Potency result is “inactive”.
Consider `COc1cccc(CNc2ccc(S(=O)(=O)Nc3nccs3)cc2)c1`, for which the Potency entry was “inactive”.
Turning to `C[C@H](NC(c1ccc(F)cc1)c1ccc2cccnc2c1O)c1ccccc1` (stereo not given in full), the Potency result is “inactive”.
